Out of some 330,000 compounds screened, about 650 (0.2%) were called active. Rule as the data show it: active = inhibition above about 50%; inactive = the rest. Only a selection was taken, and actives are over-represented in it overall.
Target: Integrin alpha-4 (Homo sapiens) (UniProt P13612)
Test: VLA-4 integrin binding inhibitors – MLPCN library, flow cytometry, VLA-4 expressing cells, VLA-4 allosteric modulator project, primary screen (AID 2557)
Conditions: ligand binding flow cytometry, stronger effect = higher value, about 7 µM as worked out from the volumes in the protocol

Chain of Integrin alpha-4 (Homo sapiens) (P13612 whole entry, looked up): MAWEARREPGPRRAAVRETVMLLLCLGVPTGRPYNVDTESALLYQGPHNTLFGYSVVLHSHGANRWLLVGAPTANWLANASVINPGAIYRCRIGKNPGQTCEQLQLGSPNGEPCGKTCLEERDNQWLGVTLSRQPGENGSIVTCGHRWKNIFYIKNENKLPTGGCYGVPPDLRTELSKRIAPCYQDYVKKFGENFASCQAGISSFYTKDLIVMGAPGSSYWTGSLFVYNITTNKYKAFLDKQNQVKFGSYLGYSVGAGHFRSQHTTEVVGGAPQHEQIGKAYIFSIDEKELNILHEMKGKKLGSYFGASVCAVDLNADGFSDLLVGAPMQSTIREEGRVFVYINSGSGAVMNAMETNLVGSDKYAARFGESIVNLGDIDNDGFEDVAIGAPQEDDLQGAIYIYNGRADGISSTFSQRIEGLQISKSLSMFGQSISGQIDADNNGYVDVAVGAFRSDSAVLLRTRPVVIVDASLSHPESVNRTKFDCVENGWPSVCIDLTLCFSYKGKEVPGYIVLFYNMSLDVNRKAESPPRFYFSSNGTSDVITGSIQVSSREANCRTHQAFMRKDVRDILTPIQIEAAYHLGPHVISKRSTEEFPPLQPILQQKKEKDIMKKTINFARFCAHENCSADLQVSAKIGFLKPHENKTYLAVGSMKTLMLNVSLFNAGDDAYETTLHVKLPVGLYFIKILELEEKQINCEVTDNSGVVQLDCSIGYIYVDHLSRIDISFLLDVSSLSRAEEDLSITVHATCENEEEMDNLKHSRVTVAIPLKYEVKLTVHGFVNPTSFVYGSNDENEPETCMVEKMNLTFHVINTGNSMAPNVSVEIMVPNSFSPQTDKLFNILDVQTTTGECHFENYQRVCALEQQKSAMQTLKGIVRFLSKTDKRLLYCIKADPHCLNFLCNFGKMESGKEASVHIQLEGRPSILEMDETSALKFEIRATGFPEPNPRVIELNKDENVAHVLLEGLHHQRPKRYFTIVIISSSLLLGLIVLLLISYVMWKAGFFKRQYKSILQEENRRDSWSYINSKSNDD

SMILES | inhibition
Cc1cc(C)cc(NC(=O)COC(=O)c2cc(C)oc2C)c1 | 3.64% (inactive)
Cc1ccc(S(=O)(=O)N(Cc2ccccc2)c2ccccn2)cc1[N+](=O)[O-] | 6.28% (inactive)
Nc1nc(SCC(=O)NNc2c(Cl)cc(Cl)cc2Cl)n[nH]1 | -17.3% (inactive)
CC[C@@H]1CCCCc2ccccc2[C@@H](C(=O)C[C@H](O)CC(C)=O)OC1=O | -25.7% (inactive)
Cc1nnc(SCC(=O)Nn2cnnc2)s1 | -1.38% (inactive)
O=S(=O)(O)c1nc2ccccc2n1Cc1ccc(Cl)cc1Cl | 16.4% (inactive)
Cc1cc(C(=O)OCC(=O)NCc2ccco2)c(C)n1-c1ccccc1 | 64.6% (active)
CCOc1cc(NC(=S)NCCCN(C)C)c(OCC)cc1NC(=O)C1CC1 | -0.39% (inactive)
COC(=O)N/N=C/c1c[n+]([O-])c2ccccc2[n+]1[O-] | 52.6% (active)
O=C(Nc1ccc(F)c(Cl)c1)C1CCN(S(=O)(=O)c2cccnc2)CC1 | 12.9% (inactive)
CC(=O)NC12CC3CC(C1)CC(C(=O)N1CCN(C(=O)c4ccco4)CC1)(C3)C2 | 6.83% (inactive)
Cc1noc(COc2ccccc2OCc2onc(C)c2Cl)c1Cl | -0.81% (inactive)
O=C(O)c1ccc(-n2cccc2)cc1O | 7.46% (inactive)
O=C(CCS(=O)(=O)c1ccc(Br)cc1)NCCc1ccc(Cl)cc1 | -4% (inactive)
Cc1noc(C)c1CSCC(=O)N(CCC(C)C)c1c(N)n(Cc2ccccc2)c(=O)[nH]c1=O | -2.16% (inactive)
Cc1cc(C(=O)Nc2c(C)nn(Cc3ccccc3)c2C)on1 | 34.7% (inactive)
O=C(COC(=O)c1ccco1)NCc1ccc(Cl)cc1 | 5.08% (inactive)
COc1ccccc1NC(=O)c1cc(Cl)nc2ccccc12 | 7.01% (inactive)
S=C(Nc1cccnc1)Nc1ccccn1 | 52.3% (active)
CCN(CC(=O)NCc1ccc(Cl)cc1)C(=O)CSc1ccccc1 | -3.34% (inactive)
Cc1ccc(NC(=O)Nc2cccnc2)cc1 | 2.64% (inactive)
COc1ccc(-c2cc(C(=O)N3CCN(Cc4ccc5c(c4)OCO5)CC3)on2)cc1OC | 4.54% (inactive)
Cc1ccc(NC(=O)OCc2cncs2)cc1 | 52.5% (active)
COc1cccc(NC(=O)N2C3CCCC2CC(NC(C)=O)C3)c1 (stereo unspecified) | 9.9% (inactive)
CS(=O)(=O)n1nc(-c2ccco2)nc1N | 15.3% (inactive)
COc1ccccc1N(C(=O)Cn1nnc2ccccc21)C(C(=O)NCc1ccco1)c1ccc(C)o1 (stereo unspecified) | 14% (inactive)
